In paper PMC7862700, “An all-to-all approach to the identification of sequence-specific readers for epigenetic DNA modifications on cytosine”:

Legend:
Experiment in all cases: DAPPL (digital affinity profiling via proximity ligation, sequencing); 10 mM Tris-HCl pH 7.5, 50 mM NaCl, 1 mM DTT, 4% glycerol, room temperature, 30 min; GST-TFs on glutathione beads, 16-mer random dsDNA library, 0.1% formaldehyde crosslink after washing; high values mean tight binding
Settings in all cases: protein: recombinant; tags: N-terminal GST; dsDNA, one strand shown
ERF = target: T1, ERF (Homo sapiens, UniProt P50548 1-548)
T1 sequence: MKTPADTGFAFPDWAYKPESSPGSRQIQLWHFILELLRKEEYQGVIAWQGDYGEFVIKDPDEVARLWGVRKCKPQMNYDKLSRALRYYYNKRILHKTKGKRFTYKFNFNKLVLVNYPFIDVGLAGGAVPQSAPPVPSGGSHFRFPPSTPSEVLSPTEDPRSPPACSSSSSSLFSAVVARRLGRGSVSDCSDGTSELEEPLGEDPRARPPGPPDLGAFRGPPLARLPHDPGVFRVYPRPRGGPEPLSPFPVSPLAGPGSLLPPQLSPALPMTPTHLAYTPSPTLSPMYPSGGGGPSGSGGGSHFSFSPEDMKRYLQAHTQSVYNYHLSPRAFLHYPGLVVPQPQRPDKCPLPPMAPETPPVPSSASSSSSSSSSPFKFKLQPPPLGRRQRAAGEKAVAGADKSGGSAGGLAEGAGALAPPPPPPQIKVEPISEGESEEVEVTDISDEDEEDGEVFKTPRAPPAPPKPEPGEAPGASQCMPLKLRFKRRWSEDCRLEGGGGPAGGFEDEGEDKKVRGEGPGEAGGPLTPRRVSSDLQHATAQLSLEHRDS
Outline: (§1)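 Pools of DNA-barcoded human transcription factors, expressed in yeast as GST fusions on glutathione beads and combined with a tag-only sample, were incubated with 200 nmole of a 16-mer random double-stranded DNA library. Incubation took 30 min at room temperature in Tris/NaCl/DTT/glycerol buffer and was followed by washing, 0.1% formaldehyde crosslinking, proximity ligation (BsaI/T4 ligase, 1 h, 37 °C), PCR amplification and sequencing on an Illumina NextSeq500. Binding signal is the ratio of a hexamer's read frequency for a factor to its frequency for the tag-only sample.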

ETV3L = target: T2, ETV3L (Homo sapiens, UniProt Q6ZN32 1-361)
T2 sequence: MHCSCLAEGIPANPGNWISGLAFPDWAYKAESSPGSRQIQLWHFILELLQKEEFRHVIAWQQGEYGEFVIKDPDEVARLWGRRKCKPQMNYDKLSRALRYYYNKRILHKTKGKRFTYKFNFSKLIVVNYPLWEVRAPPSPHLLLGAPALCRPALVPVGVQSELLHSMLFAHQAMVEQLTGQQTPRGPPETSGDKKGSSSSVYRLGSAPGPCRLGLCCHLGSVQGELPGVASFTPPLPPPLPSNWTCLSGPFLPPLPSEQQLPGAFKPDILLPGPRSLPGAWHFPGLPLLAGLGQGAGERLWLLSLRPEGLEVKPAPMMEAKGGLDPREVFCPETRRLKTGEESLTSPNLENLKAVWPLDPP
Outline: as §1

ETS2 = target: T3, ETS2 (Homo sapiens, UniProt P15036 1-469)
T3 sequence: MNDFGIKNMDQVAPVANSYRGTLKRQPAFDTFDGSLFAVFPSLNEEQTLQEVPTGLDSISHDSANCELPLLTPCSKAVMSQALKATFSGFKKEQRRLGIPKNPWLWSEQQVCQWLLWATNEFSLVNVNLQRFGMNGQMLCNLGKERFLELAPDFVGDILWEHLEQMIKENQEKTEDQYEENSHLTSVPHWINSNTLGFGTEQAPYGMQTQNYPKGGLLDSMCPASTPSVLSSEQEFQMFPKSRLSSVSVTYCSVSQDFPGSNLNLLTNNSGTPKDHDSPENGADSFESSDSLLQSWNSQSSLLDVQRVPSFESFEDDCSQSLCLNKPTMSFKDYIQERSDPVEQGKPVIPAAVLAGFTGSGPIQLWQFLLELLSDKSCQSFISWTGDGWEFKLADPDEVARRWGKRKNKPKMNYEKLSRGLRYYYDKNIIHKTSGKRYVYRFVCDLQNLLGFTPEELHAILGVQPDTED
Outline: as §1

SPDEF = target: T4, SPDEF (Homo sapiens, UniProt O95238 1-335)
T4 sequence: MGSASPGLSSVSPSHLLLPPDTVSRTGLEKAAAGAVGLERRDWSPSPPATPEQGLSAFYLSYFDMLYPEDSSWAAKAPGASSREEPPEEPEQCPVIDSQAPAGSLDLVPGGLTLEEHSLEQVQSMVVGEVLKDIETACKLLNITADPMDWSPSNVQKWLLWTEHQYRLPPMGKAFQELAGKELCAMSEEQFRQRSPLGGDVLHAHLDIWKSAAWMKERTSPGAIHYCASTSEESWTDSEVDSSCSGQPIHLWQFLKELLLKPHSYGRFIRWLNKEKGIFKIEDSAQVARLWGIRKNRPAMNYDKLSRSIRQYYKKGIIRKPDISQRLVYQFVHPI
Outline: as §1

ETV7 = target: T5, ETV7 (Homo sapiens, UniProt Q9Y603 1-341)
T5 sequence: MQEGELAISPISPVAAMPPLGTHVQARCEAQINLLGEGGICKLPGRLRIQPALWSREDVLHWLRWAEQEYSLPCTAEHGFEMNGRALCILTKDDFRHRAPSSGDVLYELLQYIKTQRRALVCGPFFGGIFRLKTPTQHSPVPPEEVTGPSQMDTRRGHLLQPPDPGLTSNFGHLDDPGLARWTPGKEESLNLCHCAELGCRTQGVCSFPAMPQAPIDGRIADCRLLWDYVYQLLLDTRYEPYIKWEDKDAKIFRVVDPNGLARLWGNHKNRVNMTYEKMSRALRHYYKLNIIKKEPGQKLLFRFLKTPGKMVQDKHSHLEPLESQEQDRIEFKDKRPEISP
Outline: as §1

ELF5 = target: T6, ELF5 (Homo sapiens, UniProt Q9UKW6-2 1-255)
T6 sequence: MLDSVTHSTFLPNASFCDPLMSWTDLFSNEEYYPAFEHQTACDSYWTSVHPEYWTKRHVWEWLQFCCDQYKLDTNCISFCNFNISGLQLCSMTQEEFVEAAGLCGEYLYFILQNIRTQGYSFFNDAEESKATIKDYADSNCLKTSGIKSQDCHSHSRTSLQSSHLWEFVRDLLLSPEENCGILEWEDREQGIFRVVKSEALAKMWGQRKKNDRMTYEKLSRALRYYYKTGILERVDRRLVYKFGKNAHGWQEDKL
Outline: as §1

ETV3 = target: T7, ETV3 (Homo sapiens, UniProt P41162-2 1-143)
T7 sequence: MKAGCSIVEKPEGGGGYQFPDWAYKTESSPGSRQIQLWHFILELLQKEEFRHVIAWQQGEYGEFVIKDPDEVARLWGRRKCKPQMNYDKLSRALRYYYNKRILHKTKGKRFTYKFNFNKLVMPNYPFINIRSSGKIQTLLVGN
Outline: as §1

ETV6 = ETV6 (Homo sapiens, UniProt P41212 1-452)
Chain of ETV6 (P41212 whole entry): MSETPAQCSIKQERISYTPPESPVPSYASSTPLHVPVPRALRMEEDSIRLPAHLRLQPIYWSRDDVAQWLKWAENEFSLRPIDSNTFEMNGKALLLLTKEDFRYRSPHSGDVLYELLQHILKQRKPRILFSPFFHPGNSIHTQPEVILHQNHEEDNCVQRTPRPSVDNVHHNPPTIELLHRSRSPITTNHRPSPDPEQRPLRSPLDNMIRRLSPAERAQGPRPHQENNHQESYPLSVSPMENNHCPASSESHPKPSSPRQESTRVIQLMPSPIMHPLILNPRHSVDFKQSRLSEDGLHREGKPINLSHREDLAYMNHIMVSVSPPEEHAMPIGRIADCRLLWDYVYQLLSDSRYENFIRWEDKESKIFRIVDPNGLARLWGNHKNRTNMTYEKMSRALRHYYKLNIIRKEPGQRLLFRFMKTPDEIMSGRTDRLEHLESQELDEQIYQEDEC
Outline: as §1

| Sequence | binding signal (ERF) | binding signal (ETV3L) | binding signal (ETS2) | binding signal (SPDEF) | binding signal (ETV7) | binding signal (ELF5) | binding signal (ETV3) | binding signal (ETV6) |
| --- | --- | --- | --- | --- | --- | --- | --- | --- |
| TTCCTA | 1.54 fold enrichment (6-mer frequency, TF over GST control) | 1.57 fold enrichment (6-mer frequency, TF over GST control) | 1.8 fold enrichment (6-mer frequency, TF over GST control) | 1.6 fold enrichment (6-mer frequency, TF over GST control) | 1.64 fold enrichment (6-mer frequency, TF over GST control) | 2.04 fold enrichment (6-mer frequency, TF over GST control) | 1.89 fold enrichment (6-mer frequency, TF over GST control) | 1.99 fold enrichment (6-mer frequency, TF over GST control) |
| ATGCTA | 1.26 fold enrichment (6-mer frequency, TF over GST control) | 1.37 fold enrichment (6-mer frequency, TF over GST control) | 1.25 fold enrichment (6-mer frequency, TF over GST control) | 1.23 fold enrichment (6-mer frequency, TF over GST control) | 1.3 fold enrichment (6-mer frequency, TF over GST control) | 1.28 fold enrichment (6-mer frequency, TF over GST control) | 1.28 fold enrichment (6-mer frequency, TF over GST control) | 1.27 fold enrichment (6-mer frequency, TF over GST control) |
| TTTTGC | 1.53 fold enrichment (6-mer frequency, TF over GST control) | 1.35 fold enrichment (6-mer frequency, TF over GST control) | 1.31 fold enrichment (6-mer frequency, TF over GST control) | 1.35 fold enrichment (6-mer frequency, TF over GST control) | 1.36 fold enrichment (6-mer frequency, TF over GST control) | 1.27 fold enrichment (6-mer frequency, TF over GST control) | 1.15 fold enrichment (6-mer frequency, TF over GST control) | 1.49 fold enrichment (6-mer frequency, TF over GST control) |
| TTTCGT | 1.21 fold enrichment (6-mer frequency, TF over GST control) | 1.46 fold enrichment (6-mer frequency, TF over GST control) | 1.37 fold enrichment (6-mer frequency, TF over GST control) | 1.42 fold enrichment (6-mer frequency, TF over GST control) | 1.34 fold enrichment (6-mer frequency, TF over GST control) | 1.33 fold enrichment (6-mer frequency, TF over GST control) | 1.4 fold enrichment (6-mer frequency, TF over GST control) | 1.35 fold enrichment (6-mer frequency, TF over GST control) |
| ACCGAT | 1.05 fold enrichment (6-mer frequency, TF over GST control) | 1.11 fold enrichment (6-mer frequency, TF over GST control) | 1.11 fold enrichment (6-mer frequency, TF over GST control) | 1.05 fold enrichment (6-mer frequency, TF over GST control) | 1.08 fold enrichment (6-mer frequency, TF over GST control) | 1.04 fold enrichment (6-mer frequency, TF over GST control) | 1.13 fold enrichment (6-mer frequency, TF over GST control) | 1.08 fold enrichment (6-mer frequency, TF over GST control) |
| TAGTTC | 1.29 fold enrichment (6-mer frequency, TF over GST control) | 1.44 fold enrichment (6-mer frequency, TF over GST control) | 1.43 fold enrichment (6-mer frequency, TF over GST control) | 1.5 fold enrichment (6-mer frequency, TF over GST control) | 1.31 fold enrichment (6-mer frequency, TF over GST control) | 1.41 fold enrichment (6-mer frequency, TF over GST control) | 1.49 fold enrichment (6-mer frequency, TF over GST control) | 1.41 fold enrichment (6-mer frequency, TF over GST control) |
| TTGTGG | 1.33 fold enrichment (6-mer frequency, TF over GST control) | 1.6 fold enrichment (6-mer frequency, TF over GST control) | 1.36 fold enrichment (6-mer frequency, TF over GST control) | 1.31 fold enrichment (6-mer frequency, TF over GST control) | 1.34 fold enrichment (6-mer frequency, TF over GST control) | 1.32 fold enrichment (6-mer frequency, TF over GST control) | 1.37 fold enrichment (6-mer frequency, TF over GST control) | 1.29 fold enrichment (6-mer frequency, TF over GST control) |
